# Assay outcomes: PubChem, National Center for Advancing Translational Sciences (NCATS)
# Many of the other results were omitted from the sample, so hits are more common in it than they were.
# GFP derepression – epigenetic GFP locus derepression in mouse cells | mouse C127i GFP locus derepression, cytometry, 30 h | Potency, µM (top dose mostly 46.1 µM) | 68,000 compounds, 0.09% hits | AID 597
#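 Derepression screen: silenced CMV-GFP reporter in murine C127i cells, 30 h compound incubation at 37 C, washed cells imaged by laser-scanning cytometer to enumerate GFP-expressing objects of 20 to 120 um.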
# GBA activity – alters purified human glucocerebrosidase activity; P04062; purified enzyme, resorufin glucoside fluorescence (screen aimed at inhibitors), 20 min; Potency, µM; 48,000 compounds, 1.1% hits; in the data active = potency below about 15 µM; inconclusive = mostly about 16 µM to 33 µM;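 also: the screen sought inhibitors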
#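 Wild-type enzyme at 0.2 nM final in 50mM citric acid/KH2PO4, 10mM sodium taurocholate, 0.01% tween-20, pH 5.9, with resorufin beta-D-glucopyranoside at 30 uM final. Compounds titrated, 20 min at RT, red fluorescence read; AC50 from titration.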
# HBB splice mod – modulators of hemoglobin beta chain splicing. HBB splicing reporter cell assay, activation; EGFP reporter with mutant IVS2-654 intron; response scale: normalised to 500 nM splice-correcting PNA. Potency, µM (highest dose often 46.1 µM), usual class: activators. 65,000 compounds, 0.06% hits. AID 925
#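 HeLa cells stably expressing EGFP interrupted by mutant beta-globin intron 2 (IVS2-654), 500/well in 2% FCS. Treated with compound for 2 days at 37C. Splicing correction scored as total well GFP intensity (488 nm excitation, 500-520 nm emission); 500 nM antisense PNA served as control.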
# UbGFP stabilizer – inhibits proteasome, raising ubiquitin-GFP reporter fluorescence; Ubiquitin-GFP reporter cells, proteasome inhibition, GFP fluorescence; response scale: untreated = 0%, 10 µM MG-132 = 100%; Potency, µM (series often up to 45.9 µM), actives largely listed as activators; 67,000 tested, under 10 active; AID 526; active = well fitted activation curve with a large enough effect, not every such curve was filed as active; inconclusive = small, poorly fitted or top-dose-only effect, or another doubt; inactive = no such curve, though single readings can be large or run the other way
#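 Reporter cells (U2OS, ubiquitin-G76V-GFP fusion) are plated overnight, then treated 4 hr at 37 °C with compound titrations from 46 uM down to 2.9 nM. Activity is scaled against untreated cells and 10 uM MG-132.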
# Caspase-7 inhib – caspase-7 (human) inhibition, allosteric or competitive | P55210 | recombinant caspase-7, Ac-DEVD-AFC fluorescence rate | Potency, µM (series often up to 57.5 µM), hits mostly inhibitors | 75,000 compounds, 0.02% hits; active = well fitted inhibition curve with a large enough effect in the main read-out, with a control signal flat, not every such curve was filed as active; inconclusive = small, poorly fitted or top-dose-only effect, or a change in a side signal
# Caspase-1 inhib – blocks human caspase-1 allosterically or competitively; P29466; Caspase-1 enzyme, Ac-WEHD-AFC fluorogenic rate; Potency, µM (highest dose often 57.5 µM), actives largely listed as inhibitors; 75,000 compounds, 0.03% hits; AID 900
# A number is an active result; - = inactive; ? = inconclusive; . = no result given; [ ] = another dose, or the depositor's remark. Unless noted, calls follow the shape of the dose curve; as a rule, active = well fitted curve in the direction sought with a large enough effect; inconclusive = small, poorly fitted or top-dose-only effect, or another doubt; inactive = no such curve, though single readings can be large; an effect the other way counts as inactive or inconclusive.
SMILES,GFP derepression,GBA activity,HBB splice mod,UbGFP stabilizer,Caspase-7 inhib,Caspase-1 inhib
COC(=O)c1ccc(NC(=O)N2CCOCC2)cc1,-,-,.,-,-,-
O=S(=O)(Nc1ccc(Cl)cc1Cl)c1cc(Cl)ccc1Cl,.,.,.,.,-,-
Cc1ccc(S(=O)(=O)NCCC(=O)NCc2ccccc2)cc1,-,-,-[1.84 µM],-,-,-
CCCC12CN3CC(C)(CN(C1)C3c1ccc(OC(C)C)cc1)C2=O (stereo unspecified),-,2,-[1.84 µM],-,-,-
O=C(Nc1cccnc1)c1ccc(Oc2ccccc2)cc1,-,15,-,-,-,-
COc1c(F)c(F)c(C(=O)Nc2ccc(NC(=O)c3ccco3)cc2)c(F)c1F,-,1.5,-,-,-,-
O=C(Nc1ccc(F)cc1)N(Cc1ccco1)Cc1cc2cc3c(cc2[nH]c1=O)OCO3,-,11,.,-,-,-
CCc1nnc(NC(=O)c2ccc(S(=O)(=O)N(CC)Cc3ccccc3)cc2)o1,-,14,-,-,-,-
O=C(Nc1ccc(Nc2ccccc2)cc1)c1ccco1,-,3,-,-,-,-
Oc1ccc(CNCc2ccccc2)c2cccnc12,?,.,-[9.22 µM],-[9.17 µM],-[11.5 µM],-[11.5 µM]
Cc1ccc(Cn2nnc3c(=O)[nH]c(C4CCN(S(=O)(=O)c5cc(C)ccc5C)CC4)nc32)cc1,-,?,-,-,-,-
COc1cccc(NC(=O)CN2CCN(S(=O)(=O)c3ccc(C(C)C)cc3)CC2)c1,-,?,-,-,-,-
Cc1cc(C)c(C(=O)COC(=O)Cn2cnnn2)cc1C,-,-,-,-,-[0.00368 µM],-
N#Cc1nc(COc2ccc(Br)cc2)oc1NCCCn1ccnc1,-,14,-,-,-,-
CCOC(=O)N1CCN(c2nc(SC)nc3sc4c(c23)CC(C)(C)OC4)CC1,-,-,-,-,-,-
Cc1cc(C)c2c(c1)OC(O)(C(F)F)CC2=O (stereo unspecified),-,.,-[0.0738 µM],-[9.17 µM],-,-
CCOC(=O)c1c(NC(=O)c2nn(CC)cc2Br)sc2c1CCCCC2,-,5.2,-,-,-,-
COCCn1c(N)c(C(=O)Nc2sc3c(c2C(=O)OC)CCCC3)c2nc3ccccc3nc21,-,7.6,-,-,?,.
CCOC(=O)c1ccc(NC(=O)c2cc3ccccc3o2)cc1,-,.,-,-,-,-
Cc1ccc(OCc2nc(C#N)c(NCCCn3ccnc3)o2)cc1,-,.,-,-,-,-
O=C(NC1CC2CCCC(C1)N2C1CC1)NC12CC3CC(CC(C3)C1)C2 (stereo unspecified),-,10,-,-,-,-
CCOC(=O)c1cnn(-c2cc(C)c3ccccc3n2)c1N,-,12,-,-,-,-
Cc1ccc(-n2c(SCC(=O)Nc3ccc4c(c3)OCO4)nnc2-c2cccs2)cc1,-,9.3,-,-,-,-
O=C(NCCc1c[nH]c2ccccc12)c1cc(S(=O)(=O)N2CCCCC2)ccc1N1CCOCC1,-,?,-,-,-,-
O=C1NCCCC2c3c(cc(Br)c(O)c3Br)OC12N1CCOCC1 (stereo unspecified),-,-,-[1.84 µM],-,-,-
SMILES,GFP derepression,GBA activity,HBB splice mod,UbGFP stabilizer,Caspase-7 inhib,Caspase-1 inhib
CCOc1cc(C(=O)N(C)Cc2cc3ccccc3[nH]c2=O)cc(OCC)c1OCC,-,-,-,-,-,-
Cc1noc(C)c1-c1nccc(NC2CC2)n1,-[9.22 µM],.,-,-,-,-
CCOc1ccccc1NC(=O)CCC(=O)Nc1ccc2nc(N3CCN(C)CC3)cc(C)c2c1,-,9.6,-,-,-,-
CC(C)N(CC(=O)O)CC(=O)O,-[9.22 µM],.,-[9.22 µM],-[9.17 µM],-[11.5 µM],-[11.5 µM]
CC(=O)[C@H](CC(C)C)NC(=O)[C@@H](CC(C)C)NC(=O)[C@H](CC(C)C)NC(=O)OCc1ccccc1,-,.,.,0.79µM,-,-
COc1ccccc1C(=O)NCCn1cc(SCC(=O)Nc2nnc(C)s2)c2ccccc21,-,6.2,-,-,-,-
CCSc1nnc(NC(=O)c2ccccc2)s1,-,.,-[9.22 µM],-,-,-
